“And” between values parts separate entries of the source, which are not always exact repeats. Equal values may be shown once. Results filed as inconclusive are left out. The source made the active and inactive calls. Unless noted, calls come from the whole dose curve; as a rule, active = well fitted curve in the direction sought with a large enough effect; inconclusive = small, poorly fitted or top-dose-only effect, or another doubt; inactive = no such curve, though single readings can be large; an effect the other way counts as inactive or inconclusive.
What was measured:
[1] = molecular target: Cellular tumor antigen p53 (Homo sapiens) (UniProt P04637); assay: Primary qHTS for small molecule compounds that upregulate eGFP-tagged delta133p53alpha (in C-terminal) cells. (AID 2060324); note: potency is the fitted concentration of half-maximal effect
Method in brief: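 NCI-H358 cells with doxycycline-inducible D133p53a-eGFP (C-terminal tag), pre-induced 24 h with 100 ng/ml doxycycline, plated 800/well in doxycycline-free medium and treated 24 h at 37 °C with compound titrations. Cells were then fixed and Hoechst-stained, and GFP intensity was read by laser scanning cytometry.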

[2] = molecular target: Aldehyde dehydrogenase, mitochondrial (Homo sapiens) (UniProt P05091); assay: qHTS for Inhibitors of the Aldehyde Dehydrogenase Family (ALDH2) Validation screens (AID 2061302; active = well fitted inhibition curve with a large enough effect; title and protocol of this record describe different tests; note: potency is the fitted concentration of half-maximal effect)
[3] = molecular target: Aldehyde dehydrogenase, mitochondrial (Homo sapiens) (UniProt P05091); assay: qHTS for Inhibitors of the Aldehyde Dehydrogenase Family (ALDH2) Primary screen (AID 2061308); note: nearly all actives have a fitted effect of over 55% in size; note: potency is the fitted concentration of half-maximal effect
[4] = molecular target: Retinaldehyde dehydrogenase 3 (Homo sapiens) (UniProt P47895); assay: qHTS for Inhibitors of the Aldehyde Dehydrogenase Family (ALDH1A3) Validation screen (AID 2061312); note: % is set by controls: 0 for no effect and ±100 for the full control effect; nearly all actives have a fitted effect of over 45% in size
[5] = molecular target: Retinaldehyde dehydrogenase 3 (Homo sapiens) (UniProt P47895); assay: qHTS for Inhibitors of the Aldehyde Dehydrogenase Family (ALDH1A3) Primary screen (AID 2061315);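 note: plate controls were DMSO vehicle for no effect and reference inhibitor for full effect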
[6] = BET inhibitor-based combinations targeting novel dependencies in MECOM-rearranged (r) AML: SET-2 cell line (AID 2202231); conditions: SET-2 AML cells viability, CellTiter-Glo luminescence, 48 h; viability: active compounds read low, series mostly up to about 46 µM;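 note: plate controls were DMSO treated cells for no effect and wells without cells for full effect; nearly all actives have a fitted effect of over 35% in size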
Method in brief: (§1)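 Here, 11-point titrations of each agent were applied to 500 seeded cells and incubated 48 hr; CellTiter-Glo signal, scaled against DMSO and empty wells, was integrated as AUC, then Z-scored within the individual line.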

[7] = BET inhibitor-based combinations targeting novel dependencies in MECOM-rearranged (r) AML: OCI-AML3 cell line (AID 2202232); conditions: Potency: OCI-AML3 viability;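 note: series mostly up to about 46 µM; plate controls were DMSO vehicle wells for no effect and wells without cells for full effect; nearly all actives have a fitted effect of over 35% in size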
Method in brief: as §1

[8] = BET inhibitor-based combinations targeting novel dependencies in MECOM-rearranged (r) AML: MV-4-11 cell line (AID 2202233); note: nearly all actives have a fitted effect of over 45% in size; note: potency is the fitted concentration of half-maximal effect
Method in brief: (§2)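 Normalized to DMSO and empty-well controls, the luminescence data from CellTiter-Glo after 48 hr drug exposure were fitted across 11 concentrations. Reported metrics are area under the dose-response curve and its Z-transformed form.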

[9] = BET inhibitor-based combinations targeting novel dependencies in MECOM-rearranged (r) AML: HNT-34 cell line (AID 2202234);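 note: plate controls were vehicle wells for no effect and cell-free wells for full effect; nearly all actives have a fitted effect of over 35% in size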
Method in brief: as §2

[10] = BET inhibitor-based combinations targeting novel dependencies in MECOM-rearranged (r) AML: UCSD-AML1 cell line (AID 2202235);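 note: series mostly up to about 46 µM; plate controls were DMSO vehicle wells for no effect and blank wells for full effect; nearly all actives have a fitted effect of over 40% in size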
Method in brief: as §2

[11] = BET inhibitor-based combinations targeting novel dependencies in MECOM-rearranged (r) AML: AML-191 cell line (AID 2202236;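 note: plate controls were vehicle wells for no effect and wells without cells for full effect; nearly all actives have a fitted effect of over 35% in size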)
Method in brief: as §1

[12] = BET inhibitor-based combinations targeting novel dependencies in MECOM-rearranged (r) AML: AML-194 cell line (AID 2202237;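 note: plate controls were vehicle wells for no effect and wells without cells for full effect; nearly all actives have a fitted effect of over 40% in size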)
Method in brief: as §1

[13] = molecular target: Aldehyde dehydrogenase, mitochondrial (Homo sapiens) (UniProt P05091); assay: qHTS for Inhibitors of the Aldehyde Dehydrogenase Family (ALDH2) Confirmatory screens (AID 2061303; active = well fitted inhibition curve with a large enough effect; title and protocol of this record describe different tests; note: nearly all actives have a fitted effect of over 45% in size; note: potency is the fitted concentration of half-maximal effect)
[14] = qHTS for Inhibitors of the Aldehyde Dehydrogenase Family (ALDH1A2, ALDH1A3, ALDH2, ALDH3A1) (AID 2061307); note: nearly all actives have a fitted effect of over 50% in size; for Potency: test system not described further here; potency is the fitted concentration of half-maximal effect
[15] = molecular target: Retinaldehyde dehydrogenase 3 (Homo sapiens) (UniProt P47895); assay: qHTS for Inhibitors of the Aldehyde Dehydrogenase Family (ALDH1A3) Confirmatory screens (AID 2061311); note: nearly all actives have a fitted effect of over 60% in size; note: potency is the fitted concentration of half-maximal effect
[16] = molecular target: Retinal dehydrogenase 2 (Homo sapiens) (UniProt O94788); assay: qHTS for Inhibitors of the Aldehyde Dehydrogenase Family (ALDH1A2) Confirmation screens (AID 2061314); note: nearly all actives have a fitted effect of over 65% in size; note: potency is the fitted concentration of half-maximal effect
[17] = molecular target: Aldehyde dehydrogenase 1A1 (Homo sapiens) (UniProt P00352); assay: qHTS for Inhibitors of the Aldehyde Dehydrogenase Family (ALDH1A1) Confirmatory screens (AID 2061316); note: nearly all actives have a fitted effect of over 65% in size; note: potency is the fitted concentration of half-maximal effect

Sequence of Cellular tumor antigen p53 (Homo sapiens) (P04637 whole entry, looked up): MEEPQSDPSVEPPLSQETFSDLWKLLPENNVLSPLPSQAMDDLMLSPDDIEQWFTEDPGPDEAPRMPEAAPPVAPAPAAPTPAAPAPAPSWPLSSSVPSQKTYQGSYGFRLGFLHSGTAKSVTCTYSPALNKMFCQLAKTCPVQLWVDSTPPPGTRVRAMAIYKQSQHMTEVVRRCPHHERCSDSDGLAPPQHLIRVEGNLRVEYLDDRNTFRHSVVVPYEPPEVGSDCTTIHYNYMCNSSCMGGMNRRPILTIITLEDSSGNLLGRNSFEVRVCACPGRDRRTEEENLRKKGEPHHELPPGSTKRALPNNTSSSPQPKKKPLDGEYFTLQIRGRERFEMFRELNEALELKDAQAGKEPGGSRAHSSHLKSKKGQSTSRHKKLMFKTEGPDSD

COc1ccc2cc([C@H](C)C(=O)O)ccc2c1
inactive: Potency [1] | Potency [2] | Potency [3] | Potency [4] | Potency [5] | viability [6] 116% | Potency [7] | Potency [8] | Potency [9] | Potency [10] | Potency [11] | Potency [12]

Cc1cc(C(C)(C)C)c(O)c(C)c1CC1=NCCN1
inactive: Potency [1] | Potency [2] | Potency [3] | Potency [4] | Potency [5] | Potency [7] | Potency [8] | Potency [10] | Potency [11] | Potency [12]

CC(C)(C)c1ccc(S(=O)(=O)/C=C/C#N)cc1
active: Potency [1] 26.9 µM | Potency [2] 1.26 µM and 708 nM

CC(C(=O)O)c1cccc(C(=O)c2ccccc2)c1 (stereo not given)
inactive: Potency [1] | Potency [2] | Potency [4] | viability [6] 117% | Potency [7] | Potency [8] | Potency [9] | Potency [11] | Potency [12]

CCOC(=O)c1ncn2c1CN(C)C(=O)c1cc(F)ccc1-2
inactive: Potency [1] | Potency [2] | Potency [4] | viability [6] 114% | Potency [7] | Potency [8] | Potency [9] | Potency [10] | Potency [11] | Potency [12]

NC(=O)c1cn(Cc2c(F)cccc2F)nn1
inactive: Potency [1] | Potency [2] | Potency [4]

CCCCCC(O)CCCC(=O)O (stereo not given)
inactive: Potency [1] | Potency [2] | Potency [4]

CCN1C(=O)C=CC1=O
active: Potency [2] 12600 nM
inactive: Potency [1] | Potency [13] | Potency [14] | Potency [15] | Potency [16] | Potency [17]

CN(C)CCOC(C)(c1ccccc1)c1ccccn1 (stereo not given)
inactive: Potency [1] | Potency [2] | Potency [4]

O=C1NCc2c1c1c3ccccc3[nH]c1c1[nH]c3ccccc3c21
inactive: Potency [2] | Potency [4]
active: Potency [1] 30.1 µM

O=C(N[C@@H](Cc1ccccc1)C(=O)CCl)OCc1ccccc1
inactive: Potency [4]
active: Potency [1] 12 µM | Potency [15] 11.2 µM | Potency [16] 0.798 µM | Potency [17] 0.318 µM

Cc1cc2c(cc1Cl)N(C(=O)Nc1ccc(Oc3cccnc3C)nc1)CC2
inactive: Potency [2]

Cc1nnc(SCC2=C(C(=O)O)N3C(=O)[C@@H](NC(=O)Cn4cnnn4)[C@H]3SC2)s1
inactive: Potency [2]

CC(C)NC[C@@H](O)c1ccc(O)c(O)c1
inactive: Potency [2]

CCC(NC(C)C)C(O)c1ccc(O)c(O)c1 (stereo not given)
inactive: Potency [2] | Potency [13] | Potency [14] | Potency [15] | Potency [16]

CC(C)(C)OC(=O)N1CCC(c2ccc(NCc3ccc(-c4ccc(C#N)cc4)o3)cc2)CC1
inactive: Potency [5]
active: Potency [2] 355 nM | Potency [13] 112 nM | Potency [14] 0.896 µM | Potency [15] 3.16 µM | Potency [16] 8.91 µM | Potency [17] 12.7 µM

Cc1ccc(/C(=C\CN2CCCC2)c2ccccn2)cc1
inactive: Potency [2]

O=C(O)Cc1ccc(O)c(O)c1
active: Potency [17] 14.2 µM
inactive: Potency [1] | Potency [14]

OC(CCN1CCCCC1)(c1ccccc1)C1CC2C=CC1C2 (stereo not given)
active: Potency [8] 23.5 µM
inactive: Potency [1] | Potency [2] | Potency [4] | viability [6] 97.6% | Potency [10] | Potency [11] | Potency [12]

C/C=C/CC(C)C(O)C1C(=O)NC(CC)C(=O)N(C)CC(=O)N(C)C(CC(C)C)C(=O)NC(C(C)C)C(=O)N(C)C(CC(C)C)C(=O)NC(C)C(=O)NC(C)C(=O)N(C)C(CC(C)C)C(=O)N(C)C(CC(C)C)C(=O)N(C)C(C(C)C)C(=O)N1C (stereo not given)
inactive: Potency [1] | Potency [3] | Potency [4] | Potency [5]

N#Cc1ccc(-c2ccc(CNc3ccc(N4CCC(C(F)(F)F)CC4)cc3)o2)cc1
inactive: Potency [3] | Potency [16]
active: Potency [2] 447 nM | Potency [13] 35.7 nM | Potency [14] 0.712 µM | Potency [17] 6.34 µM

CC(C)(C)OC(=O)N1CCN(c2cccc(NCc3ccc(-c4ccc(C#N)cc4)o3)c2)CC1
active: Potency [2] 1780 nM | Potency [13] 1120 nM | Potency [14] 1.59 µM | Potency [3] 282 nM | Potency [17] 7.12 µM
inactive: Potency [16]

O=C(O)CN(CCOCCOCCN(CC(=O)O)CC(=O)O)CC(=O)O
inactive: Potency [2] | Potency [13] | Potency [14] | Potency [15] | Potency [16] | Potency [17]

CC(C)(C)OC(=O)N1CCN(c2ccc(NCc3ccc(-c4ccc(C#N)cc4)o3)cc2)CC1
inactive: Potency [3] | Potency [5]
active: Potency [2] 282 nM | Potency [13] 79.4 nM | Potency [14] 4.47 µM | Potency [15] 15.8 µM | Potency [16] 7.94 µM

O=C(O)/C=C/c1ccc(O)c(O)c1
inactive: Potency [2] | Potency [13] | Potency [14] | Potency [15] | Potency [16] | Potency [17]

CC(C)(C)OC(=O)N1CCN(c2ccc(NCc3ccc(-c4ccc(C#N)cc4)o3)nc2)CC1
inactive: Potency [5]
active: Potency [2] 708 nM | Potency [13] 447 nM | Potency [14] 15.8 µM | Potency [16] 25.1 µM | Potency [17] 7.12 µM
